In all, about 340,000 compounds went through this assay and about 2,100 (0.62%) were called active.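 The calls were made as follows: active = first-screen hits whose inhibition reached a set limit at any dose in the follow-up dose series; inconclusive = inhibition above the set first-screen limit but never retested; inactive = the rest.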 Not all results are given here. Measured potencies and affinities stand elsewhere.
Target: Rac GTPase-activating protein 1 (Homo sapiens) (UniProt Q9H0H5)
Test: blockers of MgcRacGAP-driven Rac1 GTP hydrolysis – biochemical, ADP Hunter fluorescence, primary and confirmatory, confirmation (AID 624330);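 also: fluorescence reports GDP produced by GAP-driven GTP hydrolysis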
Conditions: MgcRacGAP-stimulated Rac1 GTP hydrolysis, at 30 µM, hits give high values, GST-tagged Rac1 F28L mutant substrate

Rac GTPase-activating protein 1 (Homo sapiens), sequence (Q9H0H5 whole entry, looked up): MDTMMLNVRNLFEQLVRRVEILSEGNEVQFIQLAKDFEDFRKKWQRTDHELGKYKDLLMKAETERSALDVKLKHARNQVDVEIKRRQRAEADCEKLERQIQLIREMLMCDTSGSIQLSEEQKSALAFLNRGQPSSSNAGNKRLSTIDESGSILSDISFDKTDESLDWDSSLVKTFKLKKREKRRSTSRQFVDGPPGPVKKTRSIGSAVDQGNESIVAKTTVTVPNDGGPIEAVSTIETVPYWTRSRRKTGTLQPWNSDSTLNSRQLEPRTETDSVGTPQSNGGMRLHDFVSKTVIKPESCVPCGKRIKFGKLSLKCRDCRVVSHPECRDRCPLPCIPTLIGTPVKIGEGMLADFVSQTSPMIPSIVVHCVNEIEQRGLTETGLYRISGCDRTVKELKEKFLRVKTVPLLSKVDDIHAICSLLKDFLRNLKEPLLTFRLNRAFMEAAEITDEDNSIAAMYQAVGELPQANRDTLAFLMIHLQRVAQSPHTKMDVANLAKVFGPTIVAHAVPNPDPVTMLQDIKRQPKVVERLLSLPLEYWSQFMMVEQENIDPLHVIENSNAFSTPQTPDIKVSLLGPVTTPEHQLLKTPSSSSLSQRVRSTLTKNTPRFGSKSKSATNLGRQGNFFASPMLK

inhibition, inactive:
COc1ccc(N2C(=NC(=O)C3CC3)SC3CS(=O)(=O)CC32)cc1Cl (configuration not stated) 8.01%
Cc1ccsc1C(=O)OCC(=O)NC1CCCCC1 -3%
O=C1CC(N2CCN(c3ccccc3)CC2)C(=O)N1c1cccc(Cl)c1 (configuration not stated) 11.1%
COc1ccc(N2CC(C(=O)NNC(=O)c3ccc(Br)cc3)CC2=O)c(OC)c1 (configuration not stated) 5.62%
O=C(Nc1nc(-c2ccc(F)cc2)cs1)c1cccc(N2C(=O)CCC2=O)c1 4.08%
CCOC(=O)N1c2ccccc2Sc2ccccc21 1.37%
Cc1ccc(SCC(=O)N2c3ccccc3Sc3ccccc32)cc1 6.99%
COc1cc2c(cc1OC)C(c1cccs1)N(C(=O)c1ccncc1)CC2 (configuration not stated) 11.6%
COc1cccc(OCC(=O)NC2CCCCCC2)c1 -1.14%
CCN1CCN(C(=O)c2cc3cc4cc(OC)ccc4nc3s2)CC1 8.34%
NNC(=O)c1cc2cc3ccccc3nc2s1 4.35%
O=[N+]([O-])c1cc([N+](=O)[O-])c(Oc2cc(Cl)ccc2Cl)cc1NC1CCCCCCC1 3.85%
CCOC(=O)C1CCN(Cc2ccccc2C(F)(F)F)CC1 8.95%
CCOC(=O)C1CCN(Cc2cccc(Oc3ccc(Cl)cc3)c2)CC1 21%
COc1cccc(CN2CCC(C(=O)N3CCN(c4ccccc4F)CC3)CC2)c1 15.7%
COc1cccc(CN2CCC(C(=O)N3CCN(Cc4ccc5c(c4)OCO5)CC3)CC2)c1 27.8%
CCOC(=O)C1CCN(Cc2ccccc2C)CC1 2.84%
CCOC(=O)C1CCN(Cc2cccc(OCc3ccccc3)c2)CC1 19.5%
CCOC(=O)C1CCN(Cc2ccc(OCc3ccccc3)cc2)CC1 18.4%
CCOC(=O)C1CCCN(Cc2ccc(-c3ccccc3)cc2)C1 (configuration not stated) -2.6%
CCSc1ccc2nnc(-c3cccc(F)c3)n2n1 6.86%
COC(CN(C)C(=O)C1CCC(CNS(=O)(=O)c2ccccc2)CC1)OC (configuration not stated) 6.07%
COc1ccc(CNC(=O)COC(=O)CN2C(=O)C3CCCCC3C2=O)cc1 (configuration not stated) 12.8%
CC(C)c1nccn1CCC(=O)O 7.06%
C[C@H]1CN([C@@H](C)CO)S(=O)(=O)c2ccc(Br)cc2O[C@H]1CN(C)C(=O)Cc1ccccn1 -10%
O=C1C[C@@H](c2ccccc2)Oc2cc(O)cc(O)c21 7.07%
O=C1CC(c2ccccc2)Oc2cc(O)cc(O)c21 (configuration not stated) 7.51%

From PubChem BioAssay AID624330 (Southern Research Specialized Biocontainment Screening …, 2012)
